Reference: PubChem BioAssay AID651597 (National Center for Advancing Translational Sciences (NCATS), 2012)
Hit rate of the full screen: of about 1,100 compounds, about 390 (35%) were called active. Not shown: some 30% with an inconclusive outcome. The call rests on the fitted dose curve; in most records, active means well fitted inhibition curve with a large enough effect; inconclusive means small, poorly fitted or top-dose-only effect; inactive means flat fitted curve, though single readings scatter. The list shows a part of the results. Where a call stands in place of a potency, no number is given.
Further: nearly all actives have a fitted effect of over 65% in size.
Potency means the concentration at half of the fitted maximal effect.

What follows are compounds tested against Luciferin 4-monooxygenase (Photinus pyralis) (UniProt P08659) (assay: qHTS of Nrf2 Activators: Hit Validation in Secondary FLuc Assay). Conditions: firefly luciferase inhibition counter-screen, luminescence; series mostly up to 57.5 µM.
Outline: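 Purified firefly luciferase is tested for inhibition by compounds in the presence of its substrates, ATP and D-luciferin, each at Km. Inhibition marks likely false positives arising from reporter-enzyme stabilization.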
For `CNc1ccc(-c2nc(-c3ccco3)no2)cc1[N+](=O)[O-]`, the Potency was 0.0849 µM (active).
In the case of `CC1=NC(=O)C(N=Nc2cccc(O)c2)N1c1ccccc1` (stereo not drawn), the Potency is reported as 3.79 µM (active).
`C[n+]1c2n(c3ccccc31)N=C(c1ccccc1)CS2` was tested, and the Potency was “inactive”.
For `Cc1csc(-c2ccc3cc(Cl)cc(Cl)c3n2)n1`, the Potency was 2.69 µM (active).
In the case of `O=C(/C(C=Nc1ccc(F)cc1)=C(/O)c1ccco1)C(F)(F)F`, the Potency is reported as 10.7 µM (active).
With `CS(=O)(=O)c1nc(S(=O)(=O)c2ccc(Cl)cc2)c(N2CCC3(CC2)OCCO3)s1` the Potency was “inactive”.
`Nc1c(C(=O)c2ccc(Br)s2)oc2ccccc12` was tested, and the Potency was 2.69 µM (active).
`N#Cc1sc2nc(-c3ccccc3)cc(C(F)(F)F)c2c1N` was tested, and the Potency was “inactive”.
For `O=C(CSc1ncnc2sc3c(c12)CCCC3)c1ccco1`, the Potency was 2.69 µM (active).
With `O=C(/C=C\c1ccc2c(c1)OCO2)CC1(O)C(=O)Nc2ccccc21` (stereo not drawn) the Potency was 9.53 µM (active).
`COC(=O)c1sccc1NC(=O)c1c(C)noc1C` was tested, and the Potency was “inactive”.
In the case of `O=[N+]([O-])c1cc(Cl)cc2c1nc(NCCO)c1ccccc12`, the Potency is reported as “inactive”.
In the case of `Fc1ccc2nc(Nc3nc4c(F)cc(F)cc4s3)sc2c1`, the Potency is reported as 6.75 µM (active).
With `CC(C)c1ccc(NC(=O)c2sccc2-n2cccc2)cc1` the Potency was 10.7 µM (active).
`C[C@H]1CCC[C@]2(C)C[C@H]3OC(=O)C(CN4CCCCCC4)[C@H]3C=C12` (stereo partly drawn) was tested, and the Potency was “inactive”.
For `CCOc1cc2c(c3c1C(c1ccccc1)N(S(=O)(=O)c1ccc(C)cc1)C3)C(=O)C=CC2=O` (stereo not drawn), the Potency was 0.601 µM (active).
`O=C(CSc1nccc(-c2cccs2)n1)Nc1ccc(F)c(Cl)c1` was tested, and the Potency was “inactive”.
`O=C(Nc1cnc2ccccc2c1)c1ccco1` was tested, and the Potency was 1.35 µM (active).
In the case of `FC(F)(F)c1cc(-c2cccs2)nc(NCc2ccco2)n1`, the Potency is reported as “inactive”.
For `O=C(CCCCCCC(=O)Nc1ccccc1)NO`, the Potency was “inactive”.
In the case of `O=C(CSc1cccc[n+]1[O-])Nc1cc([N+](=O)[O-])ccc1Cl`, the Potency is reported as “inactive”.
With `Cn1c(N)c(C(=O)COC(=O)c2nc(Cl)ccc2Cl)c(=O)n(C)c1=O` the Potency was “inactive”.
In the case of `COc1ccccc1Cc1c(-c2ccco2)nc2ccc(Cl)cn12`, the Potency is reported as 2.39 µM (active).
With `O=C(Nc1ccc(Cl)cn1)c1cnn2cccnc12` the Potency was 2.39 µM (active).
`COc1cc2c(cc1OC)/C(=C/c1ccc(Cl)cc1)C(=O)OC2` was tested, and the Potency was “inactive”.
With `CCOCCCNC(=O)c1ccc(-n2c(-c3ccccc3)cc3c2CCC(C)C3)cc1` (stereo not drawn) the Potency was “inactive”.
`CNc1ccccc(C(=O)/C=C/c2ccccc2OC)c1=O` was tested, and the Potency was 5.36 µM (active).
With `NC(=O)N/N=C/c1ccccc1OC(=O)c1ccccc1Br` the Potency was 10.7 µM (active).
`O=C(/C=C/c1ccc2c(c1)OCO2)c1ccc(O)cc1O` was tested, and the Potency was 1.9 µM (active).
`N#Cc1c(-c2ccco2)cc(-c2ccc(F)cc2)nc1N` was tested, and the Potency was 5.36 µM (active).
`CCN(C(=O)Cn1nnc2sc(-c3ccccc3)cc2c1=O)c1cccc(C)c1` was tested, and the Potency was 12 µM (active).
In the case of `O=[N+]([O-])c1cccc(/C=C/c2ccccn2)c1`, the Potency is reported as 10.7 µM (active).
For `O=[N+]([O-])c1cccc(-c2nnc(-c3ccccc3)o2)c1`, the Potency was 2.39 µM (active).
For `COc1ccccc1C=Cc1ccnc2ccccc12`, the Potency was 5.36 µM (active).
With `Cc1nc2nc(-c3ccccc3)nn2c(C)c1Cl` the Potency was 3.38 µM (active).
`N#C/C(=C\c1c(Oc2ccc(Cl)cc2)nc2ccccn2c1=O)C(=O)NC1CCS(=O)(=O)C1` (stereo not drawn) was tested, and the Potency was “inactive”.
`O=C(Nc1ccc(OC(F)F)cc1)c1ncc(Cl)c(Cl)c1Cl` was tested, and the Potency was “inactive”.
`CCOC(=O)c1cnc(-c2ccccc2)nc1-c1ccccc1` was tested, and the Potency was “inactive”.
`Fc1cccc(Nc2nc3ccccc3n3cnnc23)c1` was tested, and the Potency was “inactive”.
`Oc1ccccc1C=NN=Cc1c(O)ccc2ccccc12` was tested, and the Potency was 3.01 µM (active).
In the case of `CS(=O)(=O)Cc1nc2ccccc2oc1=O`, the Potency is reported as “inactive”.
`CCCc1cc(C(N)=O)c(NC(=O)c2ccco2)s1` was tested, and the Potency was 3.01 µM (active).
For `N/C(=N\OC(=O)c1ccccc1Cl)c1ccncc1`, the Potency was 4.78 µM (active).
For `Cc1ccc(/C=C/C(=O)OCC(=O)Nc2cccnc2Cl)o1`, the Potency was “inactive”.
In the case of `CCc1cc2c(NCc3ccco3)ncnc2s1`, the Potency is reported as “inactive”.
For `CC(C)(C)c1csc(NC(=O)CCS(=O)(=O)c2ccc(F)cc2)n1`, the Potency was “inactive”.
With `Cc1cc(=O)oc2cc(NC(=O)c3ccccc3Cl)ccc12` the Potency was 5.36 µM (active).
`C=C1C2=C(C(=O)N1OC)[C@@H](O)[C@@](C)(O)[C@@H](CCCCC)O2` was tested, and the Potency was “inactive”.
In the case of `Cc1cc(NC(=O)CC(C)(C)C)nc2c1c(=O)oc1ccccc12`, the Potency is reported as “inactive”.
`COC(=O)[C@@H]1Cc2c([nH]c3ccccc23)C(C)(C)N1C(=O)CCl` was tested, and the Potency was “inactive”.
With `CC(=NNc1ccc2ccccc2n1)c1ccccc1O` the Potency was 0.0169 µM (active).
In the case of `Cc1ccc(S(=O)(=O)c2nc(S(C)(=O)=O)sc2N2CCC(O)CC2)cc1`, the Potency is reported as “inactive”.
In the case of `O=Cc1c(Sc2ccccn2)nc2ccccn2c1=O`, the Potency is reported as “inactive”.
In the case of `O=C(COc1cccnc1[N+](=O)[O-])Nc1cccc2ccccc12`, the Potency is reported as “inactive”.
For `O=[N+]([O-])c1ccccc1/C=C/C=N/n1c(-c2ccco2)n[nH]c1=S`, the Potency was 7.57 µM (active).
`COc1ccccc1NC(=O)C(=O)Nc1ccccn1` was tested, and the Potency was 1.69 µM (active).
For `Cc1cc(Br)ccc1NC(=O)CNC(=O)Cn1ncc(Cl)c(Cl)c1=O`, the Potency was “inactive”.
With `Cc1ccc2cccnc2c1NC(=S)NC(=O)c1ccccc1` the Potency was 15.1 µM (active).
In the case of `Cc1cc(Cl)cc2sc(NC(=O)c3ccco3)nc12`, the Potency is reported as 1.69 µM (active).
For `C/C(=N\NC(=S)Nc1cccc(C)c1)c1ccco1`, the Potency was 7.57 µM (active).
In the case of `COc1ccccc1NC(=O)CSc1ccc(-c2ccco2)nn1`, the Potency is reported as 15.1 µM (active).
For `COc1ccc(Nc2nc(C)nc3sc4c(c23)CCC4)cc1O`, the Potency was “inactive”.
With `O=C1CC(C(=O)Nc2ccc(Cl)c(Cl)c2)S/C(=N\N=C\c2ccco2)N1` (stereo not drawn) the Potency was “inactive”.
`O=C(COC(=O)/C=C/c1ccco1)Nc1ccc(F)cc1Cl` was tested, and the Potency was “inactive”.
With `O=C(Nc1ccc2c(c1)C(=O)NC2=O)c1cccc(C(F)(F)F)c1` the Potency was “inactive”.
In the case of `COc1ccccc1CNC(=O)COC(=O)c1cc(-c2ccco2)nc2ccccc12`, the Potency is reported as 5.36 µM (active).
With `Cn1c(NCc2ccc3occc3c2)nc2cc(-c3cccc(C(F)(F)F)c3)sc2c1=O` the Potency was “inactive”.
For `CCOc1ccccc1NS(=O)(=O)c1c(C(=O)OC)sc2cccc(F)c12`, the Potency was “inactive”.
With `CCCn1c(-c2cccs2)nc2nc3ccccc3nc21` the Potency was 12 µM (active).
For `COC(=O)c1sccc1NC(=O)c1ccc(Br)s1`, the Potency was “inactive”.
`Cc1cc2c(cc1C)N(C(=O)CCl)CC(=O)N2` was tested, and the Potency was “inactive”.
For `Cc1c(=O)n(OCc2ccc(Cl)cc2)c2ccccc2[n+]1[O-]`, the Potency was “inactive”.
For `COC(=O)c1scc(C)c1NC(=O)c1ccc(Cl)cc1`, the Potency was “inactive”.
